Active and inactive are the calls of the source.

Assay [1] can be described thus: optical density shifts of acrAB sulA E. coli – strain DRC41, OD650, 48 h, E. coli filamentation inducer project, primary screen (AID 1152).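 Further: E. coli MC1000 strain DRC41 lacking acrAB efflux pump and sulA.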 The settings on record: higher = more signal, called active from +8 up or from −8 down.
Assay [2] is described as follows: probe aLefty1 binding on compound microarray – biochemical, small-molecule microarray, 635/667 nm fluorescence, primary screen (AID 1153).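 Further: score merges spot fluorescence with signal-to-noise ratio from the scanned slide images.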 As to conditions: higher = more signal.
Assay [3] in a line: plasmodial surface anion channel blockers, osmotic lysis – cell-based, P. falciparum Indochina, OD700, 1 h, primary screen (AID 1154). As to conditions: P. falciparum Indochina infected RBC osmotic lysis, higher = more signal, called active from +8 up or from −8 down.
Assay [4] is described as follows: plasmodial surface anion channel blockers, osmotic lysis – cell-based, P. falciparum Indochina, OD700, 2 h, primary screen (AID 1155).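 Further: lysis reports solute entry through the parasite surface anion channel PSAC.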 As to conditions: P. falciparum Indochina infected erythrocytes, higher = more signal, called active from +8 up or from −8 down.
Assay [5] is described as follows: changes in parasitized red cell lysis, either direction – P. falciparum Indochina, OD700, 3 h, PSAC antagonist project, primary screen (AID 1156). As to conditions: P. falciparum-infected erythrocytes, osmotic lysis, higher = more signal, called active from +8 up or from −8 down.
Assay [6] can be described thus: plasmodial surface anion channel blockers, osmotic lysis – cell-based, P. falciparum Indochina, OD700, 18 h, primary screen (AID 1157). As to conditions: P. falciparum Indochina infected erythrocytes, osmotic lysis OD700, 18 h; higher = more signal, called active from +8 up or from −8 down.
Assay [7] in a line: S6 kinase pathway phospho-S6 level changes – cell-based, A549, cytoblot, luminescence, serum-stimulated, primary screen (AID 1158).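 Further: serum-stimulated A549 lung adenocarcinoma cells; signal is phosphorylated S6 detected by cytoblot immunostaining with HRP secondary.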 The settings on record: 5 h, higher = more signal.
For assay [8], the target named is NADPH oxidase 2 (Homo sapiens) (UniProt P04839). Put plainly: compounds shifting NOX2 Amplex Red fluorescence – cell-based, HEK293-NOX2, PMA-stimulated, NOX inhibitor project, primary screen (AID 1159). Further: test concentration not given here. The settings on record: 45 min, higher = more signal, called active from +8 up or from −8 down.
Assay [9] deals with NADPH oxidase 4 (Homo sapiens) (UniProt Q9NPH5). Nature of the assay: compounds shifting NOX4 Amplex Red fluorescence – cell-based, HEK293-NOX4, tetracycline-induced, NOX inhibitor project, primary screen (AID 1160). The settings on record: HEK293-NOX4, Amplex Red H2O2 fluorescence, 45 min; higher = more signal, called active from +8 up or from −8 down.
Assay [10] has as its target NADPH oxidase 5 (Homo sapiens) (UniProt Q96PH1). Put plainly: compounds shifting NOX5 Amplex Red fluorescence – cell-based, HEK293-NOX5, NOX inhibitor project, primary screen (AID 1161). As to conditions: HEK293-NOX5, ionomycin, 45 min, higher = more signal.
Assay [11] in a line: compound effects on lung adenocarcinoma cell viability – A549, calcein-AM fluorescence, 48 h, basal, profiling panel (AID 1162). Further: test concentration not given here. As to conditions: higher = more signal.
A short description of assay [12]: compound effects on differentiated 3T3-L1 adipocyte viability – cell-based, 3T3-L1 adipocytes, calcein-AM fluorescence, 48 h, basal, profiling panel (AID 1163). Further: test concentration not given here. The settings on record: 3T3-L1 adipocytes viability, higher = more signal.
Assay [13] is described as follows: compound effects on hepatocellular carcinoma cell viability – HepG2, calcein-AM fluorescence, 48 h, basal, profiling panel (AID 1164). Further: test concentration not given here. As to conditions: higher = more signal.
A short description of assay [14]: compound effects on multiple myeloma cell viability – MM1S, calcein-AM fluorescence, 48 h, basal, profiling panel (AID 1165). Further: test concentration not given here. As to conditions: higher = more signal.
A short description of assay [15]: calcein-AM signal in unstimulated myeloma cells – cell-based, calcein-AM fluorescence, 48 h, PK04 Diversity Set, profiling panel (AID 1166).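 Further: cells grown under basal conditions without added stimulus; test concentration not given here.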 As to conditions: RPMI8226 myeloma viability, higher = more signal.
Assay [16] is described as follows: JC-1 mitochondrial signal, unstimulated HepG2 cells – cell-based, JC-1 fluorescence, 24 h, 100 nL compound, profiling panel (AID 1167). Further: test concentration not given here. The settings on record: HepG2 mitochondrial potential, higher = more signal.
Assay [17] is described as follows: JC-1 mitochondrial signal, unstimulated adipocytes – cell-based, JC-1 fluorescence, 3T3-L1 adipocytes, 24 h, 100 nL compound, profiling panel (AID 1168). Further: test concentration not given here. As to conditions: JC-1 mitochondrial fluorescence, higher = more signal, called active from +8 up or from −8 down.
The nature of assay [18]: JC-1 mitochondrial signal, unstimulated myeloma cells – cell-based, JC-1 fluorescence, RPMI8226, 24 h, 100 nL compound, profiling panel (AID 1169). Further: test concentration not given here. As to conditions: JC-1 mitochondrial potential fluorescence, higher = more signal.
Assay [19] can be described thus: JC-1 mitochondrial signal, unstimulated MM1S myeloma – cell-based, JC-1 fluorescence, 24 h, 100 nL compound, profiling panel (AID 1170). Further: test concentration not given here. As to conditions: MM1S mitochondrial potential, higher = more signal.
A short description of assay [20]: resazurin metabolic signal in A549 cells – cell-based, resazurin fluorescence, 24 h, PK04 Diversity Set, profiling panel (AID 1171). Further: test concentration not given here. The settings on record: A549 viability, higher = more signal, called active from +8 up or from −8 down. A general note: Alamar Blue is a resazurin reagent that responds to reducing activity.

NADPH oxidase 4 (Homo sapiens), sequence (Q9NPH5 whole entry, looked up): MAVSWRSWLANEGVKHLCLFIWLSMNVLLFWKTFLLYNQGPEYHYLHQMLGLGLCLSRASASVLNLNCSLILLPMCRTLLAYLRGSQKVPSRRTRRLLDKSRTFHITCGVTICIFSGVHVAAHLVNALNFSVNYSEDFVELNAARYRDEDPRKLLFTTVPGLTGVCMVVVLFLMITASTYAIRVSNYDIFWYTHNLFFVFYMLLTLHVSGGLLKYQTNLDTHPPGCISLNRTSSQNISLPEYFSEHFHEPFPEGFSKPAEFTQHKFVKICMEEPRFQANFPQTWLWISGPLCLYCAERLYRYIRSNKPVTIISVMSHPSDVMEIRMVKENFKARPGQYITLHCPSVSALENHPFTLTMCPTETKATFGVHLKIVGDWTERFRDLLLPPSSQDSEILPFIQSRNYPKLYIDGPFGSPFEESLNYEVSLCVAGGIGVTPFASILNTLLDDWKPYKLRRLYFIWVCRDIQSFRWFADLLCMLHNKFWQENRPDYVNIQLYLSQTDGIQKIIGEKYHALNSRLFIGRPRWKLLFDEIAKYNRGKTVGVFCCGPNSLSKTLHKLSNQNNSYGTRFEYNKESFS
NADPH oxidase 5 (Homo sapiens), sequence (Q96PH1 whole entry, looked up): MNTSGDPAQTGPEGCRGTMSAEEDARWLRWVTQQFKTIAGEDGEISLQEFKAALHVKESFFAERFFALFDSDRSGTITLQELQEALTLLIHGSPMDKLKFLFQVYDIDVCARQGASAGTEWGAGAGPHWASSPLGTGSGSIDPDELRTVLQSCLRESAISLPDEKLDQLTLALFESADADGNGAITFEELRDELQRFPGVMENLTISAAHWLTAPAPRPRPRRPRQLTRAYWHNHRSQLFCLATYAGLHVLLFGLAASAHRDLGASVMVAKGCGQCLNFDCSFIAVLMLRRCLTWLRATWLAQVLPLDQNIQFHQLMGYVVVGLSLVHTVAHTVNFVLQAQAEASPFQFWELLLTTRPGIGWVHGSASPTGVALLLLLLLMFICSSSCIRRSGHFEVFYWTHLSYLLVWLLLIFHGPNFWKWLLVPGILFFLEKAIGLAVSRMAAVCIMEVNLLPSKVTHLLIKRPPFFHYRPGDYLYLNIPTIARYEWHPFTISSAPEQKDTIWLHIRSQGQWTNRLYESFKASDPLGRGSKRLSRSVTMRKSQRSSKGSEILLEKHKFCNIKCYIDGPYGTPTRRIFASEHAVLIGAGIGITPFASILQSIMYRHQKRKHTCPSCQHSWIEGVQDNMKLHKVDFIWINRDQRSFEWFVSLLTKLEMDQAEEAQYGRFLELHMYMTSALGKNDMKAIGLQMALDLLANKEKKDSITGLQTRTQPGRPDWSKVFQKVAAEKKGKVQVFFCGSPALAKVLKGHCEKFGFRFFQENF
NADPH oxidase 2 (Homo sapiens), sequence (P04839 whole entry, looked up): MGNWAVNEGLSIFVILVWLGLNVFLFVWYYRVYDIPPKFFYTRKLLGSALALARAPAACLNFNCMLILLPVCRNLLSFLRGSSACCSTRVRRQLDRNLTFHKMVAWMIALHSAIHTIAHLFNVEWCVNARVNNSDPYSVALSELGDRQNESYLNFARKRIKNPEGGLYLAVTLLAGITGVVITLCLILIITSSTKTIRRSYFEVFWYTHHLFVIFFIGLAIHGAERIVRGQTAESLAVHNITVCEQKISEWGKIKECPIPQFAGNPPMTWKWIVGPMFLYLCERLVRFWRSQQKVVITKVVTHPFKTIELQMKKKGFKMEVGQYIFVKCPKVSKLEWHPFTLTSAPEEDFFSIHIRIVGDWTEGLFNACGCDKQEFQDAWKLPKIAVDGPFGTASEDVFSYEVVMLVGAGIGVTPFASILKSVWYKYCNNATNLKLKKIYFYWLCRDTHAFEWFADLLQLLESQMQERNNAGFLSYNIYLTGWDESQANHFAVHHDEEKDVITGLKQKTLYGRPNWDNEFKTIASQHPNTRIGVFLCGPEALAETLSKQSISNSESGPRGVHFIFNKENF

Regarding `CCCc1cc2c(n1CCc1ccc(Cl)cc1)C(C)C1CN(C(=O)c3ccccc3)C(C)(C(=O)OC)C21` (stereo not given), the z-score in assay [1] was -2.41 (inactive); in [3], 2.24 (inactive); in [4], 0.322 (inactive); in assay [5] it was 2.8 (inactive); in assay [6], 0.347 (inactive); in assay [7] it was 0.0928. For the same compound, the z-score in assay [8] was -2.06 (inactive); in [9] it was -7.6 (inactive); in assay [10] it was -5.16; in [11], -1.7; in assay [12], 1.33; in assay [13], -0.534. Also, the z-score was -3.25 in [14]; -4.74 in assay [15]; 4.02 in [16]; -1 (inactive) in assay [17]; -0.78 in assay [18]; -1.19 in assay [19]. For the same compound, the z-score in assay [20] is -1.94 (inactive). Further, in assay [2], the composite z-score stood at 0.268.
As to `COc1ccc([Si](C)(C)[C@@H]2[C@@H](CC(=O)N3CCC[C@H]3CO)O[C@]3(C(=O)N(Cc4ccc(N5CCOC5=O)cc4)c4ccccc43)[C@H]2C)cc1`, the z-score was 1.3 (inactive) in assay [1]; 6.25 (inactive) in assay [3]; 0.176 (inactive) in assay [4]; -1.52 (inactive) in [5]; -0.774 (inactive) in assay [6]; 0.615 in assay [7]. Further, the z-score in assay [8] is 2.64 (inactive); in assay [9] it was 1.57 (inactive); in assay [10], 3.85; in assay [11], -0.526; in assay [12], 1.05; in assay [13], -2.21. In addition, the z-score in assay [14] is -2.64; in assay [15] it was -4.54; in assay [16] it was 0.391; in assay [17], 1.67 (inactive); in assay [18], -1.07; in [19], -1.75. Also, the z-score in assay [20] was -1.77 (inactive). Moreover, the composite z-score in [2] is -0.0099.
With `C=CCC(OC(C)=O)[C@@H]1[C@@H](N(Cc2ccc(-c3ccccc3)cc2)C(=O)c2cccc3ccccc23)c2cc(OCCCO)ccc2N1C(=O)Cc1ccc(OC)cc1` (stereo not given in full), the z-score in assay [1] was -1.17 (inactive); in assay [3], 0.53 (inactive); in [4], 0.525 (inactive); in assay [5], 0.375 (inactive); in assay [6] it was 0.211 (inactive); in assay [7], -0.0451. Moreover, the z-score in [8] was -0.248 (inactive); in assay [9], -0.0822 (inactive); in assay [10], -2.28; in assay [11], -0.0276; in [12] it was 0.725; in [13], -0.518. For the same compound, the z-score in assay [14] was -0.536; in assay [15] it was -0.682; in [16] it was 1.57; in assay [17], -1.63 (inactive); in assay [18] it was 0.78; in [19], 0.401. For the same compound, the z-score in assay [20] is -0.399 (inactive). This compound also showed a composite z-score in [2] of 0.568.
Consider `COc1ccc(C(=O)Nc2ccc3c(c2)[C@@]2(O[C@H](CCO)[C@@H]([Si](C)(C)c4ccc(OC)cc4)[C@@H]2C)C(=O)N3Cc2ccccc2)cc1`, for which the z-score was -0.134 (inactive) in [1]; 3.2 (inactive) in assay [3]; 0.98 (inactive) in assay [4]; 0.768 (inactive) in [5]; -0.188 (inactive) in assay [6]; 0.721 in assay [7]. The z-score was -4.96 (inactive) in [8]; -1.62 (inactive) in assay [9]; 0.371 in [10]; -1.68 in [11]; 1.38 in [12]; -3.6 in assay [13]. The z-score in assay [14] was -2.72; in [15], -4.3; in assay [16], -1.9; in [17], 1.59 (inactive); in [18], -1.04; in assay [19] it was -2.2. For the same compound, the z-score in assay [20] was -2.72 (inactive). This compound also displayed a composite z-score in [2] of 0.778.
As to `COCCOC(=O)N1C(=O)[C@@]2(c3cc(C#CC4(O)CCCCCC4)ccc31)[C@H](c1ccc(O)cc1)N1[C@H](c3ccccc3)[C@H](c3ccccc3)OC(=O)[C@H]1[C@@H]2C(=O)N1CCCCCCC1`, the z-score is 0.341 (inactive) in assay [1]; 1.13 (inactive) in assay [3]; 0.928 (inactive) in [4]; 0.0786 (inactive) in assay [5]; 0.166 (inactive) in assay [6]; -0.363 in [7]. Also, the z-score in assay [8] was 1.61 (inactive); in assay [9], 0.0838 (inactive); in assay [10], 1.41; in [11], 0.717; in [12], -0.854; in [13], 0.98. Besides, the z-score was -0.615 in [14]; -1.83 in [15]; -0.442 in [16]; -0.943 (inactive) in assay [17]; -1.01 in [18]; 0.0446 in [19]. In addition, the z-score in [20] is -0.178 (inactive). The same compound displayed a composite z-score in assay [2] of 1.08.
For the compound `COCCOC(=O)N1C(=O)[C@@]2(c3cc(C#CCC(C(=O)OC)C(=O)OC)ccc31)[C@H](C(=O)Nc1nc3ccccc3s1)[C@H]1C(=O)O[C@H](c3ccccc3)[C@H](c3ccccc3)N1[C@@H]2c1ccc(O)cc1`, the z-score in [1] was 0.0976 (inactive); in assay [3], 1.3 (inactive); in assay [4] it was 0.575 (inactive); in [5] it was -0.0813 (inactive); in assay [6], 0.751 (inactive); in [7], -0.0525. Besides, the z-score in assay [8] is 1.59 (inactive); in assay [9], -1.11 (inactive); in [10] it was 0.755; in [11] it was -0.857; in assay [12], 0.401; in assay [13], -0.277. The z-score is 0.0422 in [14]; -0.23 in assay [15]; -2.45 in assay [16]; -2.24 (inactive) in assay [17]; 0.467 in assay [18]; 0.258 in assay [19]. In addition, the z-score in assay [20] is 0.677 (inactive). The compound further had a composite z-score in assay [2] of 0.786.
`CC(C)(C)N1CC=CC23O[C@@H]4C=CCOC(=O)[C@@H]4[C@H]2C(=O)N(CCO)[C@@H]3C1=O` (stereo not given in full): the z-score in assay [1] was -0.476 (inactive); in assay [3], 0.55 (inactive); in [4], 0.184 (inactive); in [5] it was 0.0221 (inactive); in assay [6], 0.526 (inactive); in assay [7], -0.694. In addition, the z-score in assay [8] is 1.09 (inactive); in assay [9] it was 1.32 (inactive); in [10], 1.59; in assay [11], -0.247; in assay [12] it was -0.229; in [13], -0.112. Also, the z-score was 0.0476 in [14]; -0.46 in assay [15]; -0.731 in [16]; 0.316 (inactive) in [17]; 0.0281 in assay [18]; -0.537 in [19]. Also, in assay [20], the z-score was -0.465 (inactive). Further, the composite z-score in assay [2] is -0.0967.
In the case of `C=CCC(OC(C)=O)[C@@H]1[C@@H](N(Cc2cc3ccccc3o2)C(=O)Cc2ccc(OC)cc2)c2cc(OCCCO)ccc2N1C(=O)c1ccc2ccccc2n1` (stereo not given in full), the z-score is 0.697 (inactive) in assay [1]; 2.75 (inactive) in [3]; 0.567 (inactive) in assay [4]; 0.867 (inactive) in assay [5]; 0.186 (inactive) in [6]; 0.856 in assay [7]. The z-score in assay [8] was 0.226 (inactive); in assay [9], -1.14 (inactive); in [10], 1.52; in assay [11], 0.542; in assay [12] it was 1.46; in assay [13] it was 1.26. In addition, the z-score in assay [14] is 0.307; in [15], -1.63; in [16] it was 2.31; in assay [17], -0.106 (inactive); in assay [18] it was -0.617; in assay [19] it was 0.576. Moreover, the z-score in [20] is -0.719 (inactive). For the same compound, in [2], the composite z-score is 0.231.

These data come from PubChem BioAssay.
